Rows were chosen to be rich in hits. Some 1.6% of all compounds tested hit in one or more screens of this group.
OPRM1-OPRD1 ag – agonists of OPRM1-OPRD1 heterodimerization, primary screen, cell-based, luminescence | Mu-type opioid receptor (Homo sapiens) + Delta-type opioid receptor (Homo sapiens), … | cells | activation, % at 9.3 µM | 0.3% of 340,000 active;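 note: 0% = vehicle-treated cells and 100% = reference agonist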
HTR5A inv ag – HTR5A inverse agonists in luminescence cell assay, primary screen, counter-screen for OPRM1-OPRD1 heterodimer inverse agonist project, full-deck HTS; HTR5A cell line, inverse agonism; inhibition, % at 9.3 µM; 0.083% of 340,000 active; in the data active = inhibition mostly above about 23%, no sharp cut-off; inactive = mostly below about 18%;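 note: 0% = cells with DMSO and 100% = no-cell wells with DMSO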
Target sequence (P47898 whole entry, looked up): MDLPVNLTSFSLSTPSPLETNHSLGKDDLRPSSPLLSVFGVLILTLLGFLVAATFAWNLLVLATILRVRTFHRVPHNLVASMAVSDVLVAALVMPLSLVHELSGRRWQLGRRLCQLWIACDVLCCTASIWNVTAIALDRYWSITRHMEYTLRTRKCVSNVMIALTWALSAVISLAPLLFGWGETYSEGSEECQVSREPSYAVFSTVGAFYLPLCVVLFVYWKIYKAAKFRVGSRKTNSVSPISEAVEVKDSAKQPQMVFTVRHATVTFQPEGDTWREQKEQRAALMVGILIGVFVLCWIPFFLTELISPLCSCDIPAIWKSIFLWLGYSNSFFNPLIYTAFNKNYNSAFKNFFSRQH
OPRM1-OPRD1 inv – inverse agonists of MOR-DOR heterodimerization, primary screen, cell-based, luminescence; cell-based MOR-DOR heterodimer luminescence, inverse agonism; 0.21% of 340,000 active; Mu-type opioid receptor (Homo sapiens) + Delta-type opioid receptor (Homo sapiens), …; inhibition, % at 9.3 µM; in the data active = inhibition above about 22%, passing the limit was not always enough;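 note: 0% = cells with DMSO and 100% = wells without cells with DMSO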
HTR5A ag – HTR5A agonists in luminescence cell assay, primary screen, counter-screen for OPRM1-OPRD1 heterodimer agonist project, full-deck HTS | 5-hydroxytryptamine receptor 5A (Homo sapiens), P47898 | cell-based | activation, % at 9.3 µM | 0.61% of 340,000 active; in the data active = activation mostly above about 9.5%, no sharp cut-off; inactive = mostly below about 7.6%;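 note: 0% = cells with vehicle only and 100% = reference agonist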
m5-HT2A agonist – mouse Htr2a agonists via beta-arrestin recruitment, primary screen, cell-based, luminescence; 5-hydroxytryptamine receptor 2A (Mus musculus), P35363; CHO-K1 mHTR2A beta-arrestin complementation; percent of 30 µM serotonin response; activation, % at 7.6 µM; 0.66% of 360,000 active; AID 624169, 2012;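 active = activation above a run cutoff, the mean activation of all tested compounds plus 3 SD, cut at about 14% in these data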;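 note: 0% = plate median of compound wells and 100% = 30 µM serotonin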
OPRM1-D1 ag cf – agonists of MOR-DOR heterodimerization, confirmation, cell-based, luminescence; shares compounds with OPRM1-OPRD1 ag; cells, luminescence complementation; activation, % at 9.3 µM; 45% of 830 active;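 note: 0% = vehicle-treated cells and 100% = reference agonist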
HTR5A ag ctr2 – HTR5A agonists in cells, counter-screen for OPRM1-OPRD1 heterodimer agonist project, cell-based, luminescence | shares compounds with OPRM1-OPRD1 ag | HTR5A agonist counterscreen | activation, % at 9.3 µM | 8% of 830 active | AID 504905, 2011; in the data active = activation above about 17%;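 note: 0% = vehicle-treated cells and 100% = reference agonist response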
* hit, by the source's call; i = inactive; x = not tested or not shown; ! = a repeat was not active. Cut-off read from the data, not from the text of the source, unless noted: active = activation above about 18%; inactive = the rest.

SMILES | OPRM1-OPRD1 ag | HTR5A inv ag | OPRM1-OPRD1 inv | HTR5A ag | m5-HT2A agonist | OPRM1-D1 ag cf | HTR5A ag ctr2
CC(C)[C@H](NC(=O)c1ccccc1Cl)C(=O)OCC(=O)NC(=O)NCc1ccco1 | 314* | 9 | i | -4 | 4 | 1 | -6
CC[C@@H]1C=C(C(=O)O)[C@H](c2ccc(C)cc2)N1S(=O)(=O)c1ccc(C)cc1 | -1 | 14 | 3 | -4 | 7 | x | x
COc1ccc(CN2CCN(c3ccccn3)CC2)c(OC)c1C | -2 | 3 | 11 | -7 | 3 | x | x
Cc1ccccc1OCc1nc(-c2ccc(NC(=O)c3ccc4c(c3)OCO4)cc2)no1 | 21* | -26 | -88 | 10 | 0 | 1 | 2
Oc1cccc(C(=S)N2CCN(Cc3ccccc3)CC2)c1 | 32* | 16 | -172 | -2 | -10 | 5 | 0
COCCNC(=O)c1cc2c(c(-c3cccc(C#Cc4ccc(OC)c(OC)c4)c3)n1)[C@H](CCO)N(S(=O)C(C)(C)C)C2 (stereo partly drawn) | x | x | x | x | -2 | x | x
Fc1ccc2[nH]c3c(N4CCc5ccccc5C4)ncnc3c2c1 | x | x | x | x | 2 | x | x
Cc1ccccc1OCC(O)Cn1c(=N)n(Cc2ccccc2)c2ccccc21 (stereo not drawn) | 31* | -6 | -155 | 2 | -11 | 53* | 8
C[C@@H]1CN([C@H](C)CO)C(=O)CCCn2cc(nn2)CO[C@H]1CN(C)C(=O)Nc1ccccc1C(F)(F)F | x | x | x | x | 1 | x | x
CN1CCN(c2ccc(NC(=O)COc3cccc4ccccc34)cc2)CC1 | 25* | -10 | -141 | 4 | -11 | 2 | 39*
CC(C)(C)c1ccc(OCC(=O)Nc2ccc3c4c(cccc24)C(=O)NC3=O)cc1 | 19* | -2 | -96 | -3 | 1 | 0 | 0
O=C(Nc1ccccc1)c1ccc(NC2CCCCC2)c(S(=O)(=O)N2CCOCC2)c1 | 37* | 8 | -184 | -2 | -5 | 43* | 0
CCOC(=O)CNC(=S)N(CCCN1CCCCCC1)Cc1cccs1 | 0 | -26 | -2 | 1 | 7 | x | x
COc1cc(NC(=O)c2cc(C)on2)cc(OC)c1OC | 0 | 12 | -3 | -1 | -1 | x | x
O=C(Nc1nnc(-c2ccc(Cl)s2)o1)C1CCCCC1 | 2 | -8 | -10 | 3 | 10 | x | x
CCOC(=O)N1CCc2c(sc3nc4n(c(=O)c23)N=C(c2ccc(OC)cc2)CS4)C1 | 26* | 23 | -132 | -1 | 1 | 4 | 2
Nc1nonc1C(=O)N/N=C/c1ccncc1 | 0 | -27 | -2 | 11* | 1 | x | x
O=C(Nc1ccc(Br)cc1)c1cc([N+](=O)[O-])cc([N+](=O)[O-])c1 | 22* | -8 | -124 | 4 | 9 | 12 | 7
CCCCc1ccc(S(=O)(=O)NC(=O)C2(C)CCN2C(=O)CC2CC2)cc1 (stereo not drawn) | x | x | x | x | 4 | x | x
COc1ccc(C)cc1N(CC(=O)Nc1cccnc1)S(=O)(=O)c1ccc(C)cc1 | 69* | 8 | -345 | 4 | -1 | 0 | -1
O=C(COc1ccc(/C=N/NC(=O)c2cc3ccccc3o2)cc1Br)Nc1ccccc1 | 45* | -57 | -264 | 4 | 13 | 41* | 15
CCCS(=O)(=O)NC(=O)C1(C)CCN(C(=O)CSc2ccccc2)C1 (stereo not drawn) | x | x | x | x | 0 | x | x
CN1CCCCC1(C)C(=O)NCc1ccc(F)cc1 (stereo not drawn) | x | x | x | x | 2 | x | x
CCN1CCN(CC(O)COc2ccc(C)c(C)c2)CC1 (stereo not drawn) | 25*! | -7 | -125 | 2 | 1 | 0 | 3
COc1ccc(/C=N\NC(=O)COc2ccc(C(C)(C)C)cc2)cc1Cn1nc(C)cc1C | 45* | -11 | -190 | 4 | 1 | 1 | 3
SMILES | OPRM1-OPRD1 ag | HTR5A inv ag | OPRM1-OPRD1 inv | HTR5A ag | m5-HT2A agonist | OPRM1-D1 ag cf | HTR5A ag ctr2
CCc1nc2c(OCc3ccc(F)c(F)c3)cccn2c1N(C)C(=O)c1ccc(C)cc1 | x | x | x | x | -5 | x | x
C[C@@H]1CN([C@H](C)CO)C(=O)CCCn2nncc2CO[C@H]1CN(C)Cc1cccc(C(=O)O)c1 | x | x | x | x | 2 | x | x
CN(C)C(CNC(=O)CCNS(=O)(=O)c1ccccc1C(F)(F)F)c1ccccc1 (stereo not drawn) | 25* | -5 | -104 | 2 | -4 | 29* | 3
CCOC(=O)c1c(C)[nH]c(C(=O)OC/C(O)=C(\C#N)c2nc3ccccc3[nH]2)c1C | 32* | -19 | -196 | 9.9* | -2 | 41* | 5
CCO[C@@H]1OC(C(=O)N2CCOCC2)=C[C@H](c2ccc(Br)cc2)[C@H]1CCCO | -2 | -31 | 11 | -6 | 18* | x | x
c1ccc2c(c1)[nH]c1c(N3CCCC3)ncnc12 | 1 | 24 | -5 | -11 | 2 | x | x
COc1cccc(CN2CCC(n3nccc3NC(=O)CCCc3ccccc3)CC2)c1O | -2 | 17 | 10 | 3 | -8 | x | x
COC(=O)C1CCN(Cc2cn(-c3ccccc3)nc2-c2ccc3c(c2)OCO3)CC1 | 51* | -3 | -267 | 1 | 1 | 11 | 13
CCN(CC)CCN1C(=O)C2C(C(=O)Nc3ccc(C(C)C)cc3)C3C=CC2(O3)C1C(=O)NC1CCCCC1 (stereo not drawn) | 37* | -10 | -302 | 4 | 8 | -1 | -6
Cc1ccc2[nH]c3c(N4CCc5ccccc5C4)ncnc3c2c1 | 371* | -4 | i | 5 | 2 | 15 | 19*
O=C(NCC(c1ccc(F)cc1)N1CCOCC1)c1ccc(-c2ccccc2)cc1 (stereo not drawn) | 21* | 15 | -78 | -2 | -3 | 1 | -3
CCOC(=O)C1=C(c2ccccc2)NC(=O)NC1c1ccc(O)c(Cl)c1 (stereo not drawn) | 103* | -118 | i | 31* | 5 | 82* | 28*
COc1ccc(CN2CCC(n3nccc3NC(=O)CCc3ccccc3)CC2)c(C)c1C | 23* | -2 | -117 | -1 | -5 | 4 | -2
O=C(NCCc1ccccc1)C1Cc2c(-c3ccc4c(c3)OCO4)ccnc2O1 (stereo not drawn) | x | x | x | x | -6 | x | x
CN(C)C(CNC(=O)c1ccc(C(F)(F)F)cc1)c1ccco1 (stereo not drawn) | 51* | -8 | -209 | 3 | -1 | 52* | 1
COc1ccc(Oc2ccc(C(F)(F)F)cc2NC(=O)c2ccc(OC)cc2)cc1 | 3 | -25 | -17 | -2 | -1 | x | x
